From PubChem BioAssay AID651784 (National Center for Advancing Translational Sciences (NCATS), 2012) come the findings set out here.

The structures appear in SMILES notation. Inconclusive results are not listed. Active and inactive are the calls of the source. Calls come from the whole dose curve; as a rule, active = well fitted inhibition curve with a large enough effect; inconclusive = small, poorly fitted or top-dose-only effect; inactive = no such curve, though single readings can be large or run the other way.
Potency is the fitted concentration of half-maximal effect.

This assay in a line: Acumen qHTS Assay for Inhibitors of the mTORC1 Signaling Pathway in MEF (Tsc2-/-, p53-/-) Cells: Hit Validation.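 For activity change, negative = inhibition: cells exposed to compound for 24 hours; plate controls were DMSO for no effect and 7.5 nM rapamycin control for full effect.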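 Note: phospho-rpS6 Ser235/236 immunofluorescence normalized to propidium iodide cell count; nearly all actives have a fitted effect of over 65% in size.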 To be noted: Acumen imaging; activity change, negative = inhibition: at 37.3 µM (top of the series). (In general: Quantitative high-throughput screening tests each substance at several concentrations.)
Consider `CC(C)(C)c1ccc(C2NC(=O)c3n[nH]c(-c4cccs4)c32)cc1` (configuration not stated), for which the activity change, negative = inhibition was -6.84%.

On to `CCc1ccc(S(=O)(=O)N(C(=O)c2ccncc2)c2ccc3oc(C)c(C(=O)OC)c3c2)cc1`, for which the Potency is 11.7 µM (active).

Consider `Cc1ccc(CS(=O)(=O)c2ncc(Cl)c(C(=O)Nc3nnc(C(C)C)s3)n2)cc1`, for which the Potency was 5.85 µM (active).

In the case of `COc1cc(C)ccc1OCCn1c(-c2ccc(Cl)cc2)nc2ccccc2c1=O`, the activity change, negative = inhibition was -1.14%.

Take `CC(C)N(C(=O)CSc1nc2ccc(Cl)cc2[nH]1)c1ccccc1`: the activity change, negative = inhibition is -16%.

Regarding `CCN(CC)CCNC(=O)c1ccc(Cn2c(=O)c3cccn3c3cccnc32)cc1`, the activity change, negative = inhibition was -24.3%.

With `Cc1cc(C)cc(Nc2cc(C(=O)NCCCN(C)C3CCCCC3)c3ccccc3n2)c1`, the activity change, negative = inhibition was -88.5%.

Regarding `Cc1ccc(-c2nnc(Nc3ccc(O)cc3)c3ccccc23)cc1S(=O)(=O)N1CCCCC1`, the activity change, negative = inhibition was -11.6%.

Take `Cc1cccc(C(=O)Nc2c3c(nn2-c2ccc(Cl)cc2)CS(=O)(=O)C3)c1`: the activity change, negative = inhibition is 12.6%.

As to `CCNc1nc2c(c(=O)[nH]c(=O)n2C)n1CC(O)COc1ccc(Cl)cc1Cl` (configuration not stated), the Potency is 0.147 µM (active).

`COC(=O)c1ccccc1NC(=O)c1nc(S(=O)(=O)Cc2cccc(C)c2)ncc1Cl`: the Potency is 4.14 µM (active).

For the compound `Fc1ccc(Nc2nc3nonc3nc2Nc2cccc(C(F)(F)F)c2)cc1`, the Potency was 1.85 µM (active).

For the compound `Cc1nn(C(C)C(=O)NC2CCC(C)CC2)c(=O)c2c1sc1ccccc12` (configuration not stated), the activity change, negative = inhibition was -5.69%.

Consider `CCC(C(=O)N1CCN(c2cccc(C)c2C)CC1)n1nc(C)c2sc3ccccc3c2c1=O` (configuration not stated), for which the activity change, negative = inhibition is -0.603%.

In the case of `COc1ccc(C2Sc3ccccc3NC3=C2C(=O)c2ccccc23)c(OC)c1OC` (configuration not stated), the activity change, negative = inhibition was -65.9%.

On to `Cc1ccc(C(=O)CC2(O)C(=O)N(Cc3ccccc3F)c3ccccc32)cc1` (configuration not stated), for which the activity change, negative = inhibition was -11.8%.

On to `CCCC1=Nc2cc(C(=O)NCc3ccccc3)ccc2Sc2ccccc21`, for which the Potency was 4.14 µM (active).

Turning to `CC(C)CCNC(=O)c1cccc(Nc2nc3ccccc3n3nnnc23)c1`, the activity change, negative = inhibition is -88.5%.

For the compound `COc1ccc(Oc2nc3c(C)cccn3c(=O)c2/C=C(\C#N)c2nc3ccccc3[nH]2)cc1`, the activity change, negative = inhibition came out at 11.5%.

With `CS(=O)(=O)CCNCc1ccc(-c2ccc3ncnc(Nc4ccc(OCc5cccc(F)c5)c(Cl)c4)c3c2)o1`, the activity change, negative = inhibition stood at 5.21%.

In the case of `Cc1cc(NC(=O)c2ccco2)cc(-c2nc3cc(Cl)ccc3o2)c1O`, the activity change, negative = inhibition is -46.5%.

On to `CCOC(=O)c1c(C)[nH]c(CCC(=O)NCCCN2CCN(c3cc(C)ccc3C)CC2)c1C`, for which the Potency was 16.5 µM (active).

As for `Cc1ccc([C@H]2Nc3ccc(S(=O)(=O)Nc4cccc(Cl)c4C)cc3[C@H]3C=CC[C@H]32)cc1`, the activity change, negative = inhibition amounted to 8.84%.

For `CCc1ccc(S(=O)(=O)N(C(=O)Oc2ccccc2)c2ccc3oc(C)c(C(=O)OC)c3c2)cc1`, the activity change, negative = inhibition is -70.3%.

As for `CCN1CCC(N(Cc2ccc(F)cc2)C(=O)Nc2ccc(C)c(F)c2)CC1`, the activity change, negative = inhibition is 5.5%.

On to `Cc1ccc(C)c(S(=O)(=O)NCC(c2ccco2)S(=O)(=O)c2ccc(F)cc2)c1` (configuration not stated), for which the activity change, negative = inhibition is -16.2%.

On to `COc1ccc2cc(CNc3ccccc3)c(=O)n(CC(=O)Nc3ccc(C)cc3C)c2c1`, for which the activity change, negative = inhibition is -44%.

`CCC(=O)C1=C(c2ccc(Cl)cc2)N(C(=O)CC)n2c(C)nnc2S1`: the activity change, negative = inhibition is -10.3%.

Consider `Cc1cccc(N(C)S(=O)(=O)c2ccc(-c3cc(C)no3)s2)c1`, for which the activity change, negative = inhibition is -13.9%.

Take `COc1cccc(-n2c(-c3ccc(C)cc3)cc3c2CC(C)(C)CC3=O)c1`: the activity change, negative = inhibition was -34.9%.

As for `N=c1n(CCN2CCCCC2)c2ccccc2n1CC(O)COc1ccc(Cl)cc1Cl` (configuration not stated), the Potency was 5.21 µM (active).

With `CC(=O)C1=C(c2ccc(Cl)c(Cl)c2)N(C(C)=O)n2cnnc2S1`, the Potency was 5.21 µM (active).

Take `Cc1c(C(=O)OCCOc2ccccc2)[nH]c2c1C(=O)CC(c1ccccc1)C2` (configuration not stated): the Potency is 0.117 µM (active).

`CCOc1ccccc1Nc1nc(-c2cccc(Cl)c2)c2c(n1)-c1ccccc1OC2`: the activity change, negative = inhibition is -15.1%.

As for `CC(C)CCNC(=O)Nc1ccc2c(c1)N(C)C(=O)c1ccccc1S2`, the activity change, negative = inhibition was -8.55%.

Turning to `COC(=O)c1cc2sc(C)cc2n1Cc1ccccc1`, the activity change, negative = inhibition was -16.6%.

Turning to `CCN1CCOC(=O)C1CC(=O)Nc1cc(C)ccc1OC` (configuration not stated), the Potency is 10.4 µM (active).
